CYP2C9 inh: human CYP2C9 inhibition. inhibition, % at 5 µM. CYP2C9 Supersomes, luciferin-H conversion, luminescence. 20% of 96,000 active. P11712;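 active = blocking of liver enzyme CYP2C9 beyond about 50% at 5 µM, limit read from the data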
CYP2C19 act: activators of human cytochrome P450 2C19. activation factor at 5 µM. P33261. recombinant CYP2C19, luciferin-H EGE luminescence; hits give high values; 0 = fully inhibited enzyme, 1 = untreated enzyme. 96,000 tested, under 10 active;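 active = activation factor of at least 2 at 5 µM in the primary screen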;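 also: 0 = wells with 2.5 mM tranylcypromine and 1 = vehicle-only wells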
Target sequence (P33261 whole entry, looked up): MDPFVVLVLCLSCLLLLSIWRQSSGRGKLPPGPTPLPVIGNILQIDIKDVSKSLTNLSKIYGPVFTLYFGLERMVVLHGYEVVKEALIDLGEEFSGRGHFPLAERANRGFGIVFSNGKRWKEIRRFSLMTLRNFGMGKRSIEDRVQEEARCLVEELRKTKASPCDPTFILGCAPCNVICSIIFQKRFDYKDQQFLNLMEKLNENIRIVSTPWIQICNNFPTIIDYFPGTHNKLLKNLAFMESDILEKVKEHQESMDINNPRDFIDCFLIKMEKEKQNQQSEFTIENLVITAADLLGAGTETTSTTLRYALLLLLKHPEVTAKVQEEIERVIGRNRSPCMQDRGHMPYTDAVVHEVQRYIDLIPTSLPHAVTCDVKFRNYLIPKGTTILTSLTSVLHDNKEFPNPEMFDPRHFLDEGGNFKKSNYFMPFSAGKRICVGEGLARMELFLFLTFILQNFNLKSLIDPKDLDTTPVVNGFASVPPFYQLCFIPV
Cav3 T inh: human Cav3.2 channel inhibition, primary screen. O95180. Cav3.2-expressing cells, Fluo-4 calcium fluorescence FDSS; hits give low values. B-score at 10 µM. 4% of 100,000 active;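 active = single-dose well whose peak fluorescence ratio is a statistical outlier from its plate by either plate-standardised score or position-corrected B-score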
CYP2C9 act: CYP2C9 (human) activation; recombinant CYP2C9, luciferin-H conversion, luminescence; hits give high values; factor 1 = untreated enzyme, 0 = blocked; P11712; AID 1024; 1.4% of 96,000 active; activation factor at 5 µM;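 active = activation factor of 2 or more for CYP2C9 at a 5 µM dose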;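 also: 0 = sulfaphenazole-blocked wells and 1 = vehicle-only wells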
CYP2C19 inhib: human CYP2C19 inhibition. P33261. CYP2C19 Supersomes, luciferin-H EGE luminescence, 30 min. inhibition, % at 5 µM. 21% of 96,000 active. AID 778;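 active = CYP2C19 inhibition above a set limit at 5 µM in the primary screen, cut at about 50% in these data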;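 also: plate controls were negative control wells for no effect and 2.5 mM tranylcypromine positive control for full effect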
* hit, by the source's call; nt = not tested or not shown. An excerpt weighted towards active compounds, which were near 27% of everything screened.

SMILES	CYP2C9 inh	CYP2C19 act	Cav3 T inh	CYP2C9 act	CYP2C19 inhib
COc1ccccc1N1CCN(S(=O)(=O)CC23CCC(CC2=O)C3(C)C)CC1 (stereo not drawn)	-24.3	0.4	0.472	1.2	59.5*
CN(C(=O)c1ccncc1)c1nnc(-c2ccncc2)s1	93.6*	0	2.69	0.1	96.2*
Nn1c(SCC(=O)Nc2ccc3c(c2)OCO3)nnc1-c1ccccc1	50.6*	0.7	1.67	0.5	27.6
COc1cc(NS(=O)(=O)c2ccc(Br)cc2)c(OC)cc1NC(=O)c1ccco1	100.0*	0	-0.897	0	97.5*
CCS(=O)(=O)CCSc1nc2c(cc1C#N)CCCC2	9.8	0.8	-0.983	0.9	23.4
COC(=O)C1(C(O)C(=O)c2ccc(C)cc2C)CCCCC1 (stereo not drawn)	37.3	0.4	-1.93	0.6	64.0*
CCCc1ncc(C(O)c2ccc(OC)cc2)n1C (stereo not drawn)	24.9	0.8	0.737	0.8	17.0
NS(=O)(=O)c1cc2c(cc1Cl)NC=NS2(=O)=O	nt	nt	0.178	nt	nt
NC(=O)C1CCN(Cc2nc3ccccc3c(=O)[nH]2)CC1	22.5	0.9	nt	0.8	6.5
O=C(CCCOc1ccc(Cl)cc1Cl)N/N=C\C1CCCCC1	16.1	0.1	0.165	0.8	91.5*
CSc1nc(Oc2ccc3ccccc3c2)c2ccccc2n1	36.4	0.6	-2.61	0.6	38.4
CCOC(=O)Nc1cccc(C(=O)O)c1	nt	nt	0.409	nt	nt
Nn1c(SCC(=O)Nc2ccc3c(c2)OCO3)nnc1-c1ccc(Cl)cc1	4.2	1.1	-0.4	1	-13.0
COCCCn1c(SCC(=O)Nc2ccc(C(C)=O)cc2)nc2ccccc2c1=O	70.8*	0	0.347	0.3	98.6*
Cc1ccc(-c2nnc(SCc3nc4ccccc4[nH]3)n2Cc2ccco2)cc1	46.2	0.9	nt	0.5	14.6
COc1ccc(OC)c(NC(=O)CSc2nnc(Cn3nnc4ccccc43)n2C)c1	-4.5	0.9	0.0302	1	9.3
COCCn1nnnc1C(c1ccccn1)N1CCN(c2cc(Cl)ccc2C)CC1 (stereo not drawn)	41.4	0.6	-2.21	0.6	42.0
CCOc1ccccc1NC1c2ccccc2C(=O)N1Cc1ccco1 (stereo not drawn)	19.0	0.4	-3.85	0.8	63.4*
O=C(NCc1ccc(Cl)cc1)C(=O)NCC1OCCN1S(=O)(=O)c1cccs1 (stereo not drawn)	nt	nt	-5.97*	nt	nt
CCN(CC)S(=O)(=O)c1ccc(-c2nnc(SCc3nnc(-c4ccc(C)cc4)o3)o2)cc1	-6.2	1	0.626	1.1	-3.3
O=C(CSc1nc2ccccc2o1)NCCOc1ccccc1	68.0*	0.1	-1.51	0.3	89.2*
COc1cccc(N2CCN(Cc3cccnc3)CC2)c1	-12.6	0.3	0.362	1.1	66.8*
O=C(c1ccc(CS(=O)(=O)c2ccc(Br)cc2)o1)N1CCCC1	30.9	0.7	-0.00796	0.7	26.1
COc1ccc(CCNC(=O)C2CC(c3ccc(C(F)(F)F)cc3)=NO2)cc1 (stereo not drawn)	nt	nt	-2.1	nt	nt
O=C(Nc1ccccc1C(=O)O)c1ccccc1	37.9	1	0.868	0.6	4.8
SMILES	CYP2C9 inh	CYP2C19 act	Cav3 T inh	CYP2C9 act	CYP2C19 inhib
COc1cc(C)c(S(=O)(=O)NCc2ccc3c(c2)OCO3)cc1C	83.9*	0	-1.25	0.2	99.6*
Clc1ccccc1OCCCCn1ccnc1	96.1*	0	0.532	0	100.0*
O=c1cc[nH]c2cccc(Cc3ccccc3)c12	1.8	0.7	1.16	1	25.8
Cn1cc([N+](=O)[O-])c(C(=O)Nc2ccn(Cc3c(F)c(F)cc(F)c3F)n2)n1	-63.4	0.9	-0.0786	1.6	13.7
COc1ccc(C(=O)Nc2oc(-c3ccccc3)c(-c3ccccc3)c2C#N)cc1	76.8*	0.5	-6.99*	0.2	46.9
COCc1cc(C)nc(OCC(=O)N/N=C\c2cc(C)n(-c3cccc(C(F)(F)F)c3)c2C)c1C#N	65.1*	0.7	-4.85*	0.3	34.0
Cc1ccc(-c2nc(CS(=O)(=O)CC(=O)N3CC(C)CC(C)C3)c(C)o2)cc1 (stereo not drawn)	71.3*	0.6	-3.92	0.3	41.4
